Test results taken from PubChem BioAssay AID624040 (The Scripps Research Institute Molecular Screening Center, 2012).
Screen size: about 360,000 compounds; about 2,100 (0.58%) were called active. Shown is part of a subset that was picked to be rich in actives. Values without a mark were called inactive.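 Rule for the calls: active = inhibition above a per-plate cutoff, the mean of that plate's test compounds plus 3 SD (cut at about 27% in these data); inactive = the rest.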

molecular target: Muscarinic acetylcholine receptor M5 (Homo sapiens) (UniProt P08912); assay: human M5 muscarinic receptor antagonists, primary screen, CHO cells, Fluo-8 calcium fluorescence (AID 624040); settings: CHO-hM5 cells, ACh EC80, at 3 µM, stronger effect = higher value;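 note: 0% = acetylcholine EC80 with DMSO and 100% = DMSO without agonist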
Sequence (P08912 whole entry, looked up): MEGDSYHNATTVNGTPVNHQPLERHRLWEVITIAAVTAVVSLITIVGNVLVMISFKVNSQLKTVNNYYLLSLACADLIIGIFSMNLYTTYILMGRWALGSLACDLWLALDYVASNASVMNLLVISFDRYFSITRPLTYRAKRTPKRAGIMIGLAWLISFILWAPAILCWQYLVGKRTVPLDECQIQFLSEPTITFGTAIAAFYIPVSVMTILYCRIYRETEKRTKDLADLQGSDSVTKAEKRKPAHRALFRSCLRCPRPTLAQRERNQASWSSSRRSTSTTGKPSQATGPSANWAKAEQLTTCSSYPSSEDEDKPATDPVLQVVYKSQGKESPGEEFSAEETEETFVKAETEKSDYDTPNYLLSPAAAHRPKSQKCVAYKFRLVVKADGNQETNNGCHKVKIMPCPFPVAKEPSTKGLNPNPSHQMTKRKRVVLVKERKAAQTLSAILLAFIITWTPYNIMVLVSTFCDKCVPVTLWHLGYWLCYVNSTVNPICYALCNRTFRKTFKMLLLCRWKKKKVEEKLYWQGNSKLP

Row | SMILES | inhibition
1 | CCOC(=O)CCP(=O)(O)C(O)(c1ccccc1)c1ccccc1 | -4.02%
2 | CCCc1cc(=O)[nH]c2nnc(SCC(=O)Nc3nnc(SCC)s3)n12 | 6.93%
3 | Cc1c(C)c(C)c(S(=O)(=O)N2CCC3(CC2)OCCO3)c(C)c1C | 5.79%
4 | Cc1ccc(C)n1-c1ccncc1 | 2.29%
5 | COc1cccc(C(O)c2nc(-c3ccc(C)c(C)c3)cs2)c1 (stereo not given) | 2.71%
6 | NC1=NC(=O)S/C1=C\c1ccc(O)cc1 | -0.48%
7 | CCOC(=O)c1c(S(=O)(=O)Nc2ccc(CN3CCC(C)CC3)cc2)c(C)n(C)c1C | 0.52%
8 | CCOc1ccc(OCc2ccc(C(=O)N(C)c3ccccc3)o2)cc1 | 8.29%
9 | O=C(Cc1ccc(Cl)c(Cl)c1)Nc1ccc(SC(F)F)cc1 | 33.6% (active)
10 | S=C(Nc1ccc(Br)cc1)NC1CCN(Cc2ccccc2)CC1 | -2.81%
11 | O=C(CCC1CCCCC1)Nc1cc(C(F)(F)F)ccc1N1CCOCC1 | 10.2%
12 | CC(C)c1nnc(NC(=O)C2CCCN2S(=O)(=O)c2ccc(Cl)cc2)s1 (stereo not given) | -0.86%
13 | CCCCCCC(O)(CCN1CCCCC1)c1ccccc1 (stereo not given) | 97.8% (active)
14 | COc1cc(C(CCN2CCN(c3ccccc3)CC2)c2c(OC)cc(OC)c3ccc(=O)oc23)cc(OC)c1OC (stereo not given) | 17%
15 | CCCN(Cc1cc2cccc(C)c2[nH]c1=O)S(C)(=O)=O | -2.81%
16 | CCOc1ccc(Br)cc1S(=O)(=O)N1CCC(C(=O)O)CC1 | 10.7%
17 | CN(C)CC/C=C1\c2ccccc2CSc2ccccc21 | 99.1% (active)
18 | CCOc1c(OC)cccc1C(=O)NCC1(c2ccccc2)CCCC1 | 15.3%
19 | Cc1cc(-c2ccc(C)c(S(=O)(=O)NCCCN(Cc3ccccc3)C(C)C)c2)on1 | -8.38%
20 | N#CCc1ccc(NC(=O)c2ccccc2C(=O)Nc2ccc(CC#N)cc2)cc1 | 2.31%
21 | O=C(Nc1ccc(Cl)cn1)c1ccccc1-c1ccccc1 | 10.9%
22 | Cc1ccccc1NC(=O)Cc1nc(COC(=O)C(C)(C)Oc2ccc(Cl)cc2)cs1 | 0.92%
23 | CN1CCC[C@@H]1CCO[C@](C)(c1ccccc1)c1ccc(Cl)cc1 | 98.5% (active)

Row | SMILES | inhibition
24 | COc1ccc(CCNC(=O)CCc2ccccc2O)cc1OC | -1.37%
25 | CC(C)OCCCNc1ncnc2c1[nH]c1ccc(F)cc12 | 36.1% (active)
26 | Nc1nnc(SCC(=O)Nc2ccc3nc(SCC(=O)Nc4ccccc4)sc3c2)s1 | 43.5% (active)
27 | Cc1cccc(N2CCN(S(=O)(=O)c3ccc(-c4cc(C)no4)s3)CC2C)c1 (stereo not given) | -1.63%
28 | COc1ccc(CC(=O)NC2CCSc3ccccc32)cc1OC (stereo not given) | 17.6%
29 | CCN(CC)CCC(c1ccc2c(c1)OCO2)c1c(OC)cc(OC)c2c(-c3ccccc3)cc(=O)oc12 (stereo not given) | 7.48%
30 | Cc1nc(CN(C)C(=O)CC2C(=O)NCCN2Cc2ccc(F)cc2)cs1 (stereo not given) | -22.7%
31 | CC(C)(C)NCc1cc(Br)ccc1OC1CCCC1 | -2.57%
32 | COC(C/C=C/C(=O)[C@@H](C)OCc1ccccc1)OC | 3.64%
33 | COCCNC(=O)C1(C)CCCN(Cc2cccc(F)c2)C1 (stereo not given) | 4.07%
34 | CC[C@]12c3[nH]c4ccc(Cl)cc4c3CCN1C(=O)[C@@H](CC(=O)NCCCOC)C[C@@H]2C(=O)N1CCN(C(=O)C2CC2)CC1 | 0.99%
35 | CCN1CCN(C(=O)N[C@@H](C(=O)N[C@@H]2C(=O)N3C(C(=O)O)=C(CSc4nnnn4C)CS[C@H]23)c2ccc(O)cc2)C(=O)C1=O | -7.79%
36 | Cc1ccccc1CSc1nnc(-c2ccccn2)n1N | -0.16%
37 | CCCCOC(=O)c1ccc(NC(c2ccc(C)cc2)P(=O)(OC)OC)cc1 (stereo not given) | 8.39%
38 | CCOC(=O)c1cccnc1NC(=O)c1ccncc1 | 4.86%
39 | O=C(NCC1(N2CCCCC2)CCCCC1)c1ccc(NS(=O)(=O)c2ccc(F)cc2)cc1 | 6.39%
40 | COc1ccc(NC(=O)/C(Cl)=C(/Cl)S(=O)Cc2ccc(C)cc2)cn1 (stereo not given) | 34.9% (active)
41 | CCCc1cc(C(=O)N2CCCC(CO)(CCCc3ccccc3)C2)n(C)n1 (stereo not given) | 17%
42 | CC1(C)Cc2nc3sc4c(SCC(=O)NC(c5ccccc5)c5ccccc5)ncnc4c3cc2CO1 | -8.35%
43 | c1cc(-n2cnnn2)ccc1NC1=NCCC1 | -8.17%
44 | CN(Cc1cccnc1)C(=O)c1cc(COc2ccc3ncccc3c2)on1 | 42.6% (active)
45 | N#Cc1ccc(OCCN2C(=O)NC3(CCSC3)C2=O)cc1 (stereo not given) | -5.81%
46 | CCCCCc1c(-c2ccc(OC)c(OC)c2)ncn1CCc1ccccc1OC | 15.1%

Row | SMILES | inhibition
47 | O=C(NCc1ccccc1)C1=C[C@H](C2CC2)C[C@H](OCc2ccc(CO)cc2)O1 | 8.59%
48 | O=C(O)C(c1ccccc1)C1(O)CCCCC1 (stereo not given) | -13.2%
49 | CCCCCC1CCC(c2nnc(SCC(C)=O)o2)CC1 (stereo not given) | -0.26%
50 | COC(CCN(C)C)(c1ccccc1)c1ccccc1 | 11.5%
51 | O=C(COC(=O)c1cccnc1Cl)Nc1ccc(S(=O)(=O)N2CCOCC2)cc1 | 13.3%
52 | CC(=O)CC(CC(=O)NC1CCCCC1)c1ccccc1 (stereo not given) | 8.42%
53 | N#Cc1ccc(COC(=O)Cn2nnc(-c3ccccc3)n2)cc1 | 1.41%
54 | COc1ccc(OCC(O)CNC(=O)Nc2ccc(Cl)cc2)cc1 (stereo not given) | 12.7%
55 | CCOc1ccc(C(=O)Nc2ccc(S(=O)(=O)Nc3cc(C)on3)cc2)cc1 | 7.9%
56 | O=C(Nc1ccc(OC(F)(F)F)cc1)c1ccc2c(c1)no[n+]2[O-] | 28.2% (active)
57 | CC(C)C(=O)Nc1ccc2c3c(cccc13)CC2 | -8.88%
58 | Cc1ccc(S(=O)(=O)n2oc(=O)c(C3CCCCC3)c2N)cc1 | 33.2% (active)
59 | O=c1cc(CN2CCCCCCC2)c2c(ccc3ccccc32)o1 | 1.52%
60 | CSCCC(NS(=O)(=O)c1ccc(C)cc1)C(=O)NCCc1c[nH]c2ccccc12 (stereo not given) | 2.39%
61 | COc1cc(OC)cc(-c2c(C#Cc3ccsc3)c3cc(-c4ccc(OC)cc4F)ccc3n2C)c1 | 8.22%
62 | CCOc1ccc(C(=O)NCC(=O)N2CCCCCCC2)cc1OCC | 1.82%
63 | Cc1ccn2c(=O)c(C(=O)NCCC3=CCCCC3)c(O)nc2c1 | 2.86%
64 | COc1cc(NC(=O)c2ccccc2NS(=O)(=O)c2ccc(Cl)s2)cc(OC)c1 | 14.3%
65 | Cc1ccc(C(=O)N/C(=C/c2ccco2)C(=O)NCCc2c[nH]c3ccccc23)cc1C | 0.84%
66 | CC1C(=O)NC(=O)C1c1ccccc1 (stereo not given) | 5.64%
67 | CC(C)c1ccc(/C=C2\NC(=O)NC2=O)cc1 | -18.6%
68 | CCC1CCC/C1=N\NC(=O)c1ccc(Cl)cc1 (stereo not given) | 27.5% (active)
69 | CCN(CC)S(=O)(=O)c1ccc(N(C)Cc2cccc(OC)c2OC)nc1 | 22.7%

Row | SMILES | inhibition
70 | CC(=O)OCCC(C)C | 6.5%
71 | CSc1nsc(NC(=O)Nc2ccccc2)n1 | 31.1% (active)
72 | Cc1cc(N2CCCC2)ccc1NC(=O)COc1ccc(Cl)cc1 | -1.18%
73 | COc1cccc(CNC(=O)CCC2CCCN(C(=O)c3ccoc3C)C2)c1 (stereo not given) | 12.6%
74 | Cc1ccc(NC(=O)c2sccc2C)cc1[N+](=O)[O-] | 10.3%
75 | Cc1ccc(Cn2cc(CN3CC(N4CCN(C)CC4)CS3(=O)=O)nn2)cc1 (stereo not given) | 0.4%
76 | O=C(NCC(=O)N1CCC2(CC1)NCCc1[nH]cnc12)c1ccc(Br)cc1 | -15.5%
77 | CCN1CCN(c2ccc([N+](=O)[O-])cc2C(=O)c2ccc(Cl)cc2)CC1 | 78.8% (active)
78 | Cc1cc(Br)ccc1NC(=O)c1cnc(N2CCN(c3ccccn3)CC2)c2ccccc12 | 27.7% (active)
79 | CCCNC(=O)NCc1ccc(N2CCCC2=O)cc1 | -1.94%
80 | COc1ccc(NC(=O)c2sccc2SCC#N)cc1 | 2.72%
81 | Cc1cc(NS(=O)(=O)c2ccc(NC(=O)c3cccc(OC(F)F)c3)cc2)nc(C)n1 | -2.8%
82 | COc1ccc2c(c1)[C@H]1[C@H](CO2)[C@H](c2ccccc2)[C@]2(C)C(=O)Nc3cc(F)c(F)cc3C(=O)N12 | 11.7%
83 | C/C(CC(O)(/C=N/O)c1ccccc1)=N\O (stereo not given) | -4.45%
84 | O=C(Nc1ccc(Cl)cn1)Nc1cccs1 | 31.8% (active)
85 | CSc1nccc(NC(=O)c2ccc(C(C)(C)C)cc2)n1 | 32.5% (active)
86 | CCc1ccc(N(C(=O)c2csnn2)C(C(=O)NC2CCCCC2)c2cccnc2)cc1 (stereo not given) | -0.48%
87 | CC1OC2C(OC1C)N(S(C)(=O)=O)CCN2S(C)(=O)=O (stereo not given) | -2.68%
88 | OC(c1ccccc1)(c1ccccc1)C1CCN(CCCOc2ccccc2)CC1 | 97.1% (active)
89 | C#CCO[C@@H]1C[C@H](n2cnc3c(=O)[nH]c(NC(=O)C(C)C)nc32)O[C@@H]1CO | 9.77%
90 | CC[C@@H](C)[C@@H]1CN([C@@H](C)CN2CCC[C@H]2CN2C(N)=NC[C@H]2C(C)C)C(=N)N1CCc1ccc(Cl)c(Cl)c1 | -2.75%
